The values that follow come from article PMC5540273 (PLoS ONE, 2017).

Common to all, as to settings: concentration: 1 μM, replicates: in singlicate; n = 1
Experiment [1] deals with T1, RSK1(Kin.Dom.2-C-terminal).
T1 construct: gene RPS6KA1

For experiment [2], the system named is T2, RSK2(Kin.Dom.1-N-terminal).
T2 construct: gene RPS6KA3

In experiment [3] the test system is T3, RSK2(Kin.Dom.2-C-terminal).
T3 construct: gene RPS6KA3

Experiment [4] relates to T4, RSK3(Kin.Dom.1-N-terminal).
T4 construct: gene RPS6KA2

The test system of experiment [5] is T5, RSK3(Kin.Dom.2-C-terminal).
T5 construct: gene RPS6KA2

The subject of experiment [6] is T6, RSK4(Kin.Dom.1-N-terminal).
T6 construct: gene RPS6KA6

Experiment [7] relates to T7, RSK4(Kin.Dom.2-C-terminal).
T7 construct: gene RPS6KA6

Experiment [8] concerns S6K1.
The test system of experiment [9] is SBK1.
In experiment [10] the test system is SGK2.
For experiment [11], the system named is SGK3.
Experiment [12] has as its system SGK.
The subject of experiment [13] is SIK2.
The subject of experiment [14] is SIK.
The test system of experiment [15] is SLK.
Experiment [16] deals with T8, SNARK.
T8 construct: gene NUAK2

For experiment [17], the system named is SNRK.
The subject of experiment [18] is SRC.
Experiment [19] deals with SRMS.
Experiment [20] relates to SRPK1.
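Note: KINOMEscan kinase panel screen.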

For `FC(F)(F)c1ccccc1-c1cc(-c2c[nH]nc2-c2ccccn2)ccn1` [GW679396], the “%Inh” value is given as 13% in experiment [1]; 0% in experiment [2]; 0% in experiment [3]; 6% in experiment [4]; 0% in experiment [5]; 0% in [6]. For the same compound, the “%Inh” value in experiment [7] was 22%; in experiment [8], 0%; in experiment [9], 13%; in experiment [10], 0%; in [11] it was 1%; in [12] it was 0%. Also, the “%Inh” value in experiment [13] is on record as 0%; in experiment [14] it was 0%; in experiment [15] it was 15%; in experiment [16], 0%; in experiment [17] it was 0%; in [18], 0%. Further, the “%Inh” value in [19] was determined as 0%; in experiment [20] it was 3%.
Regarding `NS(=O)(=O)c1cccc(N/C=C2\C(=O)Nc3ccc(S(=O)(=O)Cc4c(Cl)cccc4Cl)cc32)c1` [GSK398099], the “%Inh” value was 100% in experiment [1]; 6% in [2]; 0% in experiment [3]; 10% in experiment [4]; 0% in [5]; 0% in [6]. Besides, the “%Inh” value in [7] is on record as 2%; in [8] it was 0%; in [9], 21%; in experiment [10] it was 8%; in experiment [11], 5%; in [12], 0%. The “%Inh” value in experiment [13] amounted to 0%; in experiment [14] it was 0%; in experiment [15], 15%; in experiment [16], 0%; in [17], 0%; in experiment [18], 0%. The “%Inh” value worked out at 0% in experiment [19] and 19% in experiment [20].
With `CNc1nc(-c2ccc3c(N)n[nH]c3c2)cc(N2C[C@@H](C(=O)NC3CCCCC3)OC[C@H]2C)n1` [GSK2375584], the “%Inh” value is recorded as 19% in experiment [1]; 0% in experiment [2]; 14% in experiment [3]; 9% in experiment [4]; 6% in experiment [5]; 0% in experiment [6]. The “%Inh” value in [7] came to 20%; in [8], 10%; in [9] it was 0%; in experiment [10] it was 0%; in experiment [11] it was 20%; in [12], 0%. Besides, the “%Inh” value is 0% in experiment [13]; 0% in experiment [14]; 24% in [15]; 30% in experiment [16]; 2% in [17]; 0% in experiment [18]. The “%Inh” value in experiment [19] came to 0%; in experiment [20] it was 4%.
With `CNc1nc(-c2ccc3c(N)n[nH]c3c2)cc(N2C[C@@H](C(=O)Nc3ccccc3)CC[C@H]2C)n1` [GSK2298859], the “%Inh” value in [1] is reported as 0%; in experiment [2], 0%; in experiment [3], 0%; in [4], 7%; in experiment [5], 3%; in experiment [6] it was 0%. Besides, the “%Inh” value in experiment [7] is given as 23%; in [8], 0%; in experiment [9], 4%; in experiment [10] it was 0%; in [11], 1%; in [12], 0%. Further, the “%Inh” value in experiment [13] is 0%; in [14], 4%; in [15] it was 19%; in experiment [16], 8%; in experiment [17], 0%; in [18], 2%. For the same compound, the “%Inh” value in experiment [19] turned out to be 0%; in experiment [20], 33%.
For the compound `Cc1c(Cn2c(C)c(C)n3c(=O)cc(N4CCOCC4)nc23)cccc1C(F)(F)F` [GSK2328680], the “%Inh” value in experiment [1] came out at 0%; in experiment [2], 0%; in experiment [3] it was 2%; in experiment [4], 7%; in [5] it was 0%; in [6] it was 0%. The “%Inh” value is 5% in experiment [7]; 0% in [8]; 22% in [9]; 0% in [10]; 0% in [11]; 16% in [12]. Besides, the “%Inh” value in experiment [13] came out at 0%; in experiment [14], 0%; in experiment [15], 22%; in experiment [16] it was 0%; in experiment [17] it was 0%; in [18], 0%. Besides, the “%Inh” value is given as 0% in [19] and 6% in [20].
As for `Cl.Cl.Cl.N#Cc1ccc(CCNc2nccc(-c3cccc(CN4CCNCC4)c3)n2)cc1` [GSK2137462], the “%Inh” value in experiment [1] is 0%; in experiment [2], 0%; in experiment [3] it was 0%; in [4], 0%; in experiment [5], 13%; in [6] it was 0%. Besides, the “%Inh” value in [7] came to 31%; in experiment [8], 34%; in experiment [9], 24%; in [10], 0%; in [11], 10%; in experiment [12], 0%. The “%Inh” value in experiment [13] turned out to be 2%; in experiment [14], 0%; in experiment [15], 6%; in [16], 12%; in experiment [17] it was 0%; in [18], 15%. In addition, the “%Inh” value came to 2% in experiment [19] and 21% in experiment [20].
Regarding `O=c1cc(N2CCOCC2)nc2n(Cc3cccc(Cl)c3Cl)c3ccccc3n12` [GSK2299009], the “%Inh” value in [1] is listed as 5%; in experiment [2], 19%; in experiment [3], 53%; in [4], 4%; in experiment [5], 0%; in experiment [6], 0%. Moreover, the “%Inh” value in experiment [7] turned out to be 5%; in experiment [8] it was 14%; in [9], 28%; in [10], 37%; in experiment [11], 4%; in experiment [12], 31%. Further, the “%Inh” value in experiment [13] was determined as 18%; in experiment [14] it was 16%; in experiment [15], 39%; in experiment [16] it was 16%; in experiment [17] it was 0%; in [18] it was 0%. Also, the “%Inh” value was found to be 0% in experiment [19] and 19% in experiment [20].
For `CSc1ccc(-c2nc3n(c2-c2ccncc2)CCC3)cc1` [SKF-105561], the “%Inh” value is on record as 62% in experiment [1]; 0% in [2]; 20% in experiment [3]; 0% in experiment [4]; 35% in experiment [5]; 8% in [6]. For the same compound, the “%Inh” value is reported as 70% in experiment [7]; 0% in experiment [8]; 30% in experiment [9]; 7% in [10]; 6% in [11]; 0% in experiment [12]. For the same compound, the “%Inh” value in experiment [13] is 0%; in experiment [14] it was 0%; in experiment [15], 7%; in experiment [16], 0%; in experiment [17], 18%; in experiment [18], 0%. The “%Inh” value amounted to 13% in experiment [19] and 2% in experiment [20].
For the compound `CC(=O)c1cccc(NC(=O)NC2CCN(c3ccnc(Nc4ccc(F)cc4)n3)C2)c1` (centres unmarked) [GSK1379710], the “%Inh” value in experiment [1] came to 14%; in experiment [2], 0%; in experiment [3], 30%; in experiment [4], 17%; in experiment [5], 6%; in [6] it was 0%. Moreover, the “%Inh” value turned out to be 21% in experiment [7]; 0% in experiment [8]; 5% in experiment [9]; 0% in experiment [10]; 5% in [11]; 18% in [12]. Besides, the “%Inh” value is on record as 9% in experiment [13]; 0% in experiment [14]; 2% in [15]; 19% in [16]; 7% in [17]; 0% in experiment [18]. The results for the “%Inh” value in experiment [19] and in [20] were 8% and 21%, respectively.
In the case of `CNC(=O)c1ccc(C)c(-n2c(C)cc(OCc3ccc(F)cc3F)c(Br)c2=O)c1`, the “%Inh” value in [1] is given as 0%; in experiment [2], 0%; in experiment [3] it was 0%; in experiment [4] it was 10%; in experiment [5], 0%; in experiment [6] it was 0%. Also, the “%Inh” value in [7], in [8], in experiment [9], in experiment [10], in [11] and in experiment [12] was 0% throughout. Moreover, the “%Inh” value in experiment [13], in [14], in [15], in experiment [16], in [17] and in experiment [18] was 0% throughout. In addition, the “%Inh” value in experiment [19] was determined as 0%; in experiment [20], 14%.
